According to PubChem BioAssay (NCI):
Compounds without any hit were thinned out: in the full panel of roughly 83,000, 20% have a hit.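 Interpretation: 100, growth as untreated; towards 0, rising growth inhibition; 0, no net growth; 0 to -100, cell death. Compounds scoring below 10 were considered active.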 Calls of active or inactive are those of the source.

Experiments:
Test in all cases: NCI-60 one-dose screen, 48 h (100 = growth as untreated, 0 = no growth, -100 = all killed)
NCI-H226 lung = settings: 10 µM
NCI-H322M lung = settings: 10 µM
HOP-62 NSCLC = settings: 10 µM
NCI-H460 lung = settings: 10 µM
A549/ATCC NSCLC = settings: 10 µM
COLO 205 colon = settings: 10 µM
DU-145 prostate = settings: 10 µM
K-562 leukemia = settings: 10 µM
SF-539 CNS = settings: 10 µM
M14 melanoma = settings: 10 µM
HCT-15 colon = settings: 10 µM
HT29 colon = settings: 10 µM
SNB-75 CNS = settings: 10 µM
U251 CNS = settings: 10 µM
LOX IMVI melanoma = settings: 10 µM
MOLT-4 leukemia = settings: 10 µM
SR leukemia = settings: 10 µM
RPMI-8226 leukemia = settings: 10 µM
SK-OV-3 ovarian = settings: 10 µM
MDA-MB-468 breast = settings: 10 µM unless noted

Measured: growth

Cc1cc(N=C2NC(=O)S/C2=C\c2ccc(F)cc2)n[nH]1
active: NCI-H460 lung 5.74% | SF-539 CNS 4.62% | M14 melanoma -30.7% | HT29 colon 6.68% | SNB-75 CNS 2.65% | U251 CNS 5.06% | LOX IMVI melanoma -59.8% | SR leukemia 8.59% | RPMI-8226 leukemia -14.7% | MDA-MB-468 breast -5.57%
inactive: NCI-H226 lung 17.1% | NCI-H322M lung 32.3% | HOP-62 NSCLC 26.7% | A549/ATCC NSCLC 18.9% | COLO 205 colon 19.2% | DU-145 prostate 30% | K-562 leukemia 15.4% | HCT-15 colon 13.9% | MOLT-4 leukemia 10.5% | SK-OV-3 ovarian 44.3%

C=CCn1c(SCC(=O)Nc2ccc(C(=O)/C=C/c3cc(OC)c(OC)c(OC)c3)cc2)nnc1-c1cc(-c2ccc(S(C)(=O)=O)cc2)nc2ccccc12
inactive: MDA-MB-468 breast 88.8%

C[C@]12CC[C@H]3[C@@H](CCC4=CC(=O)CC[C@@]43C)[C@@H]1CC[C@@H]2c1csc(N)n1
inactive: MDA-MB-468 breast 28.4%

Cn1cc(/C=C(/SS/C(=C/c2cn(C)c3cccc(C(=O)O)c23)C(=O)O)C(=O)O)c2c(C(=O)O)cccc21
inactive: NCI-H226 lung 97.7% | NCI-H322M lung 102% | HOP-62 NSCLC 103% | NCI-H460 lung 110% | A549/ATCC NSCLC 99.6% | COLO 205 colon 112% | DU-145 prostate 104% | K-562 leukemia 87.4% | SF-539 CNS 98.5% | M14 melanoma 115% | HCT-15 colon 99.4% | HT29 colon 107% | SNB-75 CNS 88.8% | U251 CNS 99.6% | LOX IMVI melanoma 48.9% | MOLT-4 leukemia 111% | SR leukemia 98.7% | RPMI-8226 leukemia 105% | SK-OV-3 ovarian 114% | MDA-MB-468 breast 103%

O=C1c2cccc3c(-c4ccc5c(c4)ncn5C4CCCCC4)ccc(c23)C(=O)N1c1nc2ccccc2s1
inactive: MDA-MB-468 breast 92%

O=C(O)CCN1C(=O)/C(=C/C=C/c2ccc([N+](=O)[O-])o2)SC1=S
active: LOX IMVI melanoma -100% | MOLT-4 leukemia -20.4% | SR leukemia 0.111% | RPMI-8226 leukemia -19.3% | MDA-MB-468 breast -77.8%
inactive: NCI-H322M lung 31% | A549/ATCC NSCLC 10.4% | DU-145 prostate 26.3% | K-562 leukemia 11.1% | SNB-75 CNS 24.2% | SK-OV-3 ovarian 63.5%

Cc1ccc(COc2ccc(NC(=O)Nc3ccc(Cl)c(C(F)(F)F)c3)cc2)cc1
inactive: NCI-H226 lung 75.7% | NCI-H322M lung 77.4% | HOP-62 NSCLC 97.9% | NCI-H460 lung 59.5% | A549/ATCC NSCLC 64.7% | COLO 205 colon 76.8% | DU-145 prostate 81.5% | K-562 leukemia 66.7% | SF-539 CNS 78.7% | M14 melanoma 93.4% | HCT-15 colon 52.2% | HT29 colon 80.6% | SNB-75 CNS 72.4% | U251 CNS 69.8% | LOX IMVI melanoma 15.6% | MOLT-4 leukemia 73.5% | SR leukemia 55% | RPMI-8226 leukemia 39.5% | SK-OV-3 ovarian 97.1%
active: MDA-MB-468 breast -14.4%

C=C(C)[C@@H]1CC[C@]2(C)[C@H](CC[C@@H]3[C@@H]([C@@](C)(O)CCC=C(C)C)CC[C@]32C)[C@@]1(C)CCC(=O)O
active: MDA-MB-468 breast 8.85% [100 µM]

O=P(O)(O)OCC(O)CO (stereo unspecified)
inactive: MDA-MB-468 breast 100%

O=C(CC(=O)Nc1ccc(Oc2ncnc3scc(Nc4n[nH]c(=S)s4)c23)cc1)Nc1ccc(Cl)cc1
inactive: NCI-H226 lung 67.8% | NCI-H322M lung 94.5% | HOP-62 NSCLC 89.1% | NCI-H460 lung 85.5% | A549/ATCC NSCLC 83% | COLO 205 colon 88.5% | DU-145 prostate 97% | K-562 leukemia 71.3% | SF-539 CNS 91.6% | M14 melanoma 108% | HCT-15 colon 66.9% | HT29 colon 106% | SNB-75 CNS 87.7% | U251 CNS 90.4% | LOX IMVI melanoma 69% | MOLT-4 leukemia 60.2% | SR leukemia 62.2% | RPMI-8226 leukemia 86.8% | SK-OV-3 ovarian 77.5%
active: MDA-MB-468 breast -18.5%

Cn1cc(-c2nnc(N)nc2-c2c[nH]c3ccccc23)c2cc(Br)cnc21
active: LOX IMVI melanoma -75.6% | MOLT-4 leukemia 2.48% | SR leukemia 8.61% | MDA-MB-468 breast -3.61%
inactive: NCI-H226 lung 17.9% | NCI-H322M lung 65.2% | HOP-62 NSCLC 50.6% | NCI-H460 lung 42.3% | A549/ATCC NSCLC 55.1% | COLO 205 colon 32.4% | DU-145 prostate 77% | K-562 leukemia 15.1% | SF-539 CNS 50.2% | M14 melanoma 25.1% | HCT-15 colon 25.4% | HT29 colon 35.6% | SNB-75 CNS 34% | U251 CNS 45.5% | RPMI-8226 leukemia 26.6% | SK-OV-3 ovarian 60.6%

Cc1ccc2c(c1)C(=O)/C(=C/c1ccc([N+](=O)[O-])cc1)S2
inactive: NCI-H226 lung 52.2% | NCI-H322M lung 105% | HOP-62 NSCLC 92% | NCI-H460 lung 92.5% | A549/ATCC NSCLC 99.6% | COLO 205 colon 103% | DU-145 prostate 104% | K-562 leukemia 69.9% | SF-539 CNS 96.6% | M14 melanoma 97.3% | HCT-15 colon 96.2% | HT29 colon 79.1% | SNB-75 CNS 81.3% | U251 CNS 77.8% | LOX IMVI melanoma 105% | MOLT-4 leukemia 107% | SR leukemia 100% | RPMI-8226 leukemia 65.2% | SK-OV-3 ovarian 87.4% | MDA-MB-468 breast 84%

CC(C)(C)c1cc(/C=C2\S/C(=N/c3ncn[nH]3)NC2=O)cc(C(C)(C)C)c1O
inactive: NCI-H322M lung 17% | HOP-62 NSCLC 21.3% | A549/ATCC NSCLC 15.4% | COLO 205 colon 12.4% | DU-145 prostate 32.3% | K-562 leukemia 16.7% | SF-539 CNS 18% | M14 melanoma 17.9% | HCT-15 colon 11.5% | HT29 colon 10.7% | SNB-75 CNS 19.3% | MOLT-4 leukemia 13.8%
active: NCI-H226 lung 5.38% | NCI-H460 lung 3.73% | U251 CNS 2.45% | LOX IMVI melanoma -7.75% | SR leukemia 6.04% | RPMI-8226 leukemia 8.38% | SK-OV-3 ovarian 4.14% | MDA-MB-468 breast 9.25%
